C8 TRAIL sens – sensitizes caspase-8 expressing cells to TRAIL. NB7+C8 cells + TRAIL, ATPlite viability luminescence. inhibition (viability loss, TRAIL sensitization), % at 10 µM. 360,000 compounds, 1% hits;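 active means compounds causing at least 50% loss of cell viability in the single-dose screen, relative to plate controls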
TROY signal inh – blocks TROY-dependent signaling in reporter cells; Q293 LMP1-TROYcd NF-kB luciferase reporter, 4 h; inhibition, % at 10 µM; 360,000 compounds, 0.98% hits; AID 1347056;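 active means compounds whose plate-normalised and pattern-corrected inhibition of the luciferase reporter signal at the single screening dose is 50% or more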
TWEAK Fn14 block – TWEAK-Fn14 signaling inhibition | TWEAK-stimulated Fn14 reporter cells, luciferase luminescence, 8 h | inhibition, % at 10 µM | 360,000 compounds, 2% hits; in the data active means inhibition above about 50%
aSyn UTR inh – 5' untranslated region of α-synuclein, MLPCN primary screen. alpha-synuclein 5'UTR reporter, inhibitor activity. inhibition, % (tested at 7.5 µM). 300,000 compounds, 0.82% hits; in the data active means inhibition above about 60%;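 further: H4 neuroglioblastoma cells stably carrying SNCA 5'UTR luciferase fusion; 0% = DMSO wells and 100% = positive control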
HSP90 inh – HSP90 refolding inhibition in rabbit reticulocyte lysate. inhibition, % at 5.6 µM. luciferase refolding luminescence, 3 h. 290,000 compounds, 0.91% hits;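 active means inhibition above the screen-wide mean plus 3 SD, computed separately per campaign, cut at about 16% in these data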;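 further: 0% = DMSO wells and 100% = 60 µM geldanamycin wells; inhibitors lower the luminescence because luciferase stays unfolded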
HIF-2a block – inhibitors of HIF-2a; 786-0 RCC cells HIF-2a reporter, luciferase luminescence, overnight; inhibition, % at 18.8 µM; 360,000 compounds, 0.72% hits; AID 624352;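 active means inhibition of the luminescence signal of 40% or more relative to plate controls, in a single-dose primary screen at 18.75 µM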
* = called active by the depositor; . = not tested or not shown. Sampled rows, rich in hits. Any-hit rate of the full collection: about 3.9%.

SMILES	C8 TRAIL sens	TROY signal inh	TWEAK Fn14 block	aSyn UTR inh	HSP90 inh	HIF-2a block
CCOC(=O)c1cc2c(cn1)[C@H](CCO)NC2	-30	-10	8	.	.	2
CC(C)(C)n1nnnc1C(c1ccnc2ccccc12)N1CCC2(CC1)C(=O)NCN2c1ccccc1 (stereo not drawn)	9	-11	-3	.	.	13
O=C(NCCN1CCOCC1)c1ccc(Cl)nc1Cl	-5	7	-14	10	2	15
CCCN1CCC2(CC1)NC(CO)(CO)CO2	-6	.	82*	0	2	16
C/C=C(\C)C(=O)N[C@@H](c1ccccc1)[C@@H](O)C(=O)O[C@H]1C[C@@]2(O)[C@@H](OC(=O)c3ccccc3)C3[C@](C)(C(=O)[C@H](OC(C)=O)C(=C1C)C2(C)C)[C@H](O)C[C@H]1OC[C@@]31OC(C)=O (stereo partly drawn)	21	-2	44	110*	-4	24
CCOC(=O)c1ccc(-[n+]2c(-c3ccccc3)cc(-c3ccccc3)cc2-c2ccccc2)cc1	.	.	.	-38	.	.
COC(=O)c1c(C)n(Cc2ccc3c(c2)OCO3)c2ccc(O)cc12	-1	12	53*	-22	-2	-66
Cc1ccc(-n2c(=O)[nH]c3ccccc3c2=O)cc1[N+](=O)[O-]	5	-2	-11	.	.	-108
CC(C)(C)n1nnnc1C(c1cccc2ccccc12)N1CCC2(CC1)C(=O)NCN2c1ccccc1 (stereo not drawn)	-3	29	37	.	.	2
CCCCCc1nc2c(c(=O)c3ccccc3n2C)c(=O)n1C1CCCCCC1	22	89*	44	25	3	-3
CCOC(=O)[C@]12Cc3cc(OC)ccc3[C@H]1N(CCC(=O)OC)C(=O)c1cc(OC)ccc12	4	21	11	.	.	26
CCc1nn2c(=O)c(F)c(N3CCNCC3)nc2s1	-8	-6	9	.	.	-3
O=c1oc2ccccc2c(O)c1[C@H]1c2ccc(O)cc2Oc2c1c(=O)oc1ccccc21	-11	65*	43	-4	2	34
C[C@]12CCC3C(CC[C@H]4C[C@H](O)CC[C@]34C)C1C[C@@H](O)[C@H]2O (stereo partly drawn)	1	13	4	.	.	5
Cc1nc2ccc(Br)cc2c(=O)n1-c1ccc([N+](=O)[O-])c(C(F)(F)F)c1	-3	56*	36	17	.	8
COC(=O)[C@]12OC[C@]34C([C@@H](O)[C@@H]1O)[C@]1(C)CC(=O)C(O)=C(C)[C@@H]1C[C@H]3OC(=O)[C@H](O)[C@@H]24 (stereo partly drawn)	39	79*	95*	16	.	45*
Fc1ccc(C(OCCN2CCN(CCCc3ccccc3)CC2)c2ccc(F)cc2)cc1	19	-2	29	106*	.	-7
CC(CCN1CC1)=NNC(=O)Nc1cccc2ccccc12	2	37	58*	.	.	6
Cc1ccc(Cn2cc(C=O)c3ccccc32)cc1	15	30	38	48	1	36
CC(=O)O[C@@]12CO[C@@H]1C[C@@H](O)[C@@]1(C)C(=O)[C@H](O)C3=C(C)[C@@H](OC(=O)[C@H](O)[C@@H](NC(=O)c4ccccc4)c4ccccc4)C[C@@](O)([C@@H](OC(=O)c4ccccc4)C12)C3(C)C (stereo partly drawn)	12	5	23	113*	2	22
CCOC(=O)[C@]12Cc3cc4ccccc4cc3[C@H]1N(Cc1ccccc1)C(=O)c1cc(OC)ccc12	64*	41	56*	.	.	25
O=c1[nH]c2ccccc2n1C1CCN(C(c2cc3ccccc3o2)c2nnnn2Cc2ccccc2)CC1 (stereo not drawn)	87*	46	76*	.	.	-22
O=C1NC(=O)N(c2ccccc2)C(=O)/C1=C\C=C\c1ccccc1	23	-24	67*	-119	1	82*
COC(=O)[C@@H]1N=C(c2ccc(OC)cc2)O[C@]12C(=O)N(C)c1ccc(Cl)cc12	-5	-7	11	.	.	-5
CCOC(=O)[C@]12Cc3c(cc(OC)c(OC)c3OC)[C@H]1N(CCC(=O)OC)C(=O)c1ccccc12	18	16	-11	.	.	22
SMILES	C8 TRAIL sens	TROY signal inh	TWEAK Fn14 block	aSyn UTR inh	HSP90 inh	HIF-2a block
C=CCOC(=O)c1ccccc1N	-6	-1	7	.	.	-11
CCC(C)NC(=O)c1c(N)n(CC2CCCO2)c2nc3ccccc3nc12 (stereo not drawn)	13	26	19	20	8	31
CC(C)(C)c1cc(C=C(C#N)C#N)cc(C(C)(C)C)c1O	32	57*	73*	.	.	-24
Cc1c2ccncc2c(C)c2c1[nH]c1ccccc12	47	-8	-32	114*	5	-9
O=C(NCC1=C(c2ccc3ccccc3c2)C[C@@H]2CC[C@H]1N2Cc1ccco1)c1ccc([N+](=O)[O-])cc1	-2	7	2	.	.	-3
C=C1C(=O)O[C@@H]2C[C@@H](C)[C@H]3C=CC(=O)[C@]3(O)C[C@@H]12	11	-36	-32	-117	.	9

Source: PubChem
